Assay results taken from PubChem BioAssay (EPA / NIEHS).
Several values for one entry are separate records, joined by “and”; a condition that tells them apart may be missing. Identical values can stand only once. Results filed as inconclusive are left out. More than one record can exist for a structure, and the calls need not agree. Activity calls are given as the source filed them. The calls were made as follows: active = hit-call score of the fitted dose curve at least 0.9, where 1 is the maximum; inconclusive = response in the unintended direction; inactive = score below 0.9.

system: not listed separately; experiment: ATG_XTT_Cytotoxicity: Cytotoxicity Assessment in the Attagene TRANS-FACTORIAL HepG2 Assay (AID 2283584);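 as to AC50: cells exposed to compound for 24 h before reading; active means loss of viability signal versus DMSO baseline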
In short: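 XTT readout of cell number in transfected HepG2 cells, 24 h post-dosing; DMSO serves as negative control and baseline, with activity taken as loss of viability signal.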

Row | Compound | outcome | AC50
1 | O=C(Nc1cccc([N+](=O)[O-])c1)c1cc2ccccc2cc1O | inactive | –
2 | Cc1cc(Cc2cc(C)cc(C(C)(C)C)c2O)c(O)c(C(C)(C)C)c1 | – | 74.7 µM (active)
3 | CCC(=O)O | inactive | –
4 | NS(=O)(=O)O | inactive | –
5 | CCCCCCCCCCCCCC[n+]1ccccc1 | – | 28.3 µM (active)
6 | C[C@]12CC[C@@H]3c4ccc(O)cc4CC[C@H]3[C@@H]1CC[C@@H]2OC(=O)CCC1CCCC1 | inactive | –
7 | Cc1ccc(C)c(S(=O)(=O)O)c1 | inactive | –
8 | Clc1ccc(Nc2nnc(Cc3ccncc3)c3ccccc23)cc1 | inactive | –
9 | CCN(CC)CC | inactive | –
10 | O=C1OC(=O)c2cc(-c3ccc4c(c3)C(=O)OC4=O)ccc21 | inactive | –
11 | CCCCCCCCC1CCC(=O)O1 (centres undefined) | inactive | –
12 | CC(O)COc1ccccc1 (centres undefined) | inactive | –
13 | O=C(NO)c1ccccc1 | inactive | –
14 | Oc1c(Cl)cc(Cl)cc1Sc1cc(Cl)cc(Cl)c1O | – | 41.5 µM (active)
15 | CCC1CO1 (centres undefined) | inactive | –
16 | Cc1ccc(C(=O)c2ccccc2)cc1 | inactive | –
17 | O=C(O)C(=O)O | inactive | –
18 | O=C(Nc1ccc(Cl)c(Cl)c1)c1cc(Cl)cc(Cl)c1O | – | 43.1 µM (active)
19 | CCCCCC(C)OC(=O)COc1ccc(Cl)c2cccnc12 (centres undefined) | inactive | –
20 | CC(C)(C)C1CCCCC1O (centres undefined) | inactive | –
21 | COC(=O)CC(C(C)=O)C(=O)OC (centres undefined) | inactive | –
22 | OCC1CCC(CO)CC1 (centres undefined) | inactive | –
23 | CC(=O)Nc1ccc(S(N)(=O)=O)cc1 | inactive | –
24 | CC(C)(O)C(=O)c1ccccc1 | inactive | –
25 | NCc1cccc(CN)c1 | inactive | –

system: not listed separately; experiment: TOX21_p53_BLA_p2_viability: Viability Assessment in the Tox21 HCT-116 p53 Agonism Beta-lactamase Assay, Phase 2 (AID 2283591);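 also: compound exposure lasted 16 h at 37 °C; actives lower the ATP signal meaning cytotoxicity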
In short: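 Cytotoxicity readout: CellTiter-Glo ATP luminescence, 30 min at room temperature, after the beta-lactamase read. Cells were HCT116 exposed 16 h at 37C to compounds pin-transferred at 217-fold dilution from DMSO stocks.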

Row | Compound | outcome | AC50
26 | CCOCCOCC | inactive | –
27 | O=C(c1cc(O)c(O)c(O)c1)c1ccc(O)c(O)c1O | inactive | –
28 | CC1=NN(c2ccccc2)C(=O)C1 | inactive | –
29 | Cc1cc(C(C)(C)C)c(O)c(C(C)(C)C)c1 | inactive | –
30 | CCCCCCCCCCCCOC(=O)c1cc(O)c(O)c(O)c1 | – | 21.7 µM (active) and 28.2 µM (active)

molecular target: Cellular tumor antigen p53 (Homo sapiens) (UniProt P04637); experiment: TOX21_p53_BLA_p2_ratio: Tox21 HCT-116 p53 Agonism Beta-lactamase Assay, Ratio, Phase 2 (AID 2283592)
Sequence (P04637 whole entry, looked up): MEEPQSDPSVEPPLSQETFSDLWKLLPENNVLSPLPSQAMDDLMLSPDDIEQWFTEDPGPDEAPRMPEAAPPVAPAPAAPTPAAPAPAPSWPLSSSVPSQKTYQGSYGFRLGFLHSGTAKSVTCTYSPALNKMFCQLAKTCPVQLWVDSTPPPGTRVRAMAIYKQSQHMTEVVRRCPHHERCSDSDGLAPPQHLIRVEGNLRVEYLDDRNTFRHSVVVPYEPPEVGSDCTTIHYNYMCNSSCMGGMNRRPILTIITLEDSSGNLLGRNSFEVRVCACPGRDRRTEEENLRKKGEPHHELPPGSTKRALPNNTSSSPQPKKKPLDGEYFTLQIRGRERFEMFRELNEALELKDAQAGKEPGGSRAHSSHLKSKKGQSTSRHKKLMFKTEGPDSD
In short: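 In this cell-based reporter format, HCT116 cells were dosed with chemicals delivered from DMSO by 217-fold dilution and incubated 16 h at 37C. Emission at 460 and 530 nm after 2 h CCF4-AM loading provided the ratio, fitted upward versus DMSO.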

Row | Compound | AC50 | outcome
31 | O=C(Nc1cccc([N+](=O)[O-])c1)c1cc2ccccc2cc1O | 1.17 µM (active) | –
32 | Cc1cc(Cc2cc(C)cc(C(C)(C)C)c2O)c(O)c(C(C)(C)C)c1 | 27.1 µM (active) and 46 µM (active) | –
33 | CCC(=O)O | – | inactive
34 | O=C(O)c1cccc(C(=O)O)n1 | – | inactive
35 | CCOC(C)=O | – | inactive
36 | NS(=O)(=O)O | – | inactive
37 | CCCCCCCCCCCCCC[n+]1ccccc1 | 4.85 µM (active) | –
38 | C[C@]12CC[C@@H]3c4ccc(O)cc4CC[C@H]3[C@@H]1CC[C@@H]2OC(=O)CCC1CCCC1 | – | inactive
39 | Cc1ccc(C)c(S(=O)(=O)O)c1 | – | inactive
40 | Clc1ccc(Nc2nnc(Cc3ccncc3)c3ccccc23)cc1 | – | inactive
41 | O=C1OC(=O)c2cc(-c3ccc4c(c3)C(=O)OC4=O)ccc21 | – | inactive
42 | CC(O)COc1ccccc1 (centres undefined) | – | inactive
43 | C=CC(C)(CCC=C(C)C)OC(C)=O (centres undefined) | – | inactive
44 | O=C(NO)c1ccccc1 | – | inactive
45 | CCC1CO1 (centres undefined) | – | inactive
46 | Cc1ccc(C(=O)c2ccccc2)cc1 | – | inactive
47 | O=C(O)C(=O)O | – | inactive
48 | O=C(c1cc(O)c(O)c(O)c1)c1ccc(O)c(O)c1O | 59.5 µM (active) and 61.8 µM (active) | –
49 | O=C(Nc1ccc(Cl)c(Cl)c1)c1cc(Cl)cc(Cl)c1O | 0.354 µM (active) | –
50 | CCCCCC(C)OC(=O)COc1ccc(Cl)c2cccnc12 (centres undefined) | – | inactive
51 | CC1=NN(c2ccccc2)C(=O)C1 | – | inactive
52 | Cc1cc(C(C)(C)C)c(O)c(C(C)(C)C)c1 | – | inactive
53 | COCN(COC)c1nc(N(COC)COC)nc(N(COC)COC)n1 | – | inactive
54 | CC(C)(C)C1CCCCC1O (centres undefined) | – | inactive
55 | OCC1CCC(CO)CC1 (centres undefined) | – | inactive
56 | CC(C)(O)C(=O)c1ccccc1 | – | inactive
57 | CCCCCCCCCCCCOC(=O)c1cc(O)c(O)c(O)c1 | 24.7 µM (active) and 32.4 µM (active) | –
58 | NCc1cccc(CN)c1 | – | inactive
59 | CCC(=O)C=Cc1ccc(OC)cc1 | – | inactive

system: not listed separately; experiment: TOX21_p53_BLA_p3_viability: Viability Assessment in the Tox21 HCT-116 p53 Agonism Beta-lactamase Assay, Phase 3 (AID 2283593);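 also: cells exposed to compound for 16 h before reading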
In short: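 Cellular ATP was quantified by CellTiter-Glo luminescence, read after 30 min at room temperature. Beforehand, HCT116 cells (4000/well) received compound 5 h post-seeding, 217-fold diluted from DMSO, then incubated 16 h at 37C.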

Row | Compound | outcome | AC50
60 | O=C(Nc1cccc([N+](=O)[O-])c1)c1cc2ccccc2cc1O | inactive | –
61 | Cc1cc(Cc2cc(C)cc(C(C)(C)C)c2O)c(O)c(C(C)(C)C)c1 | – | 19.1 µM (active) and 20.2 µM (active)
62 | O=C(O)c1cccc(C(=O)O)n1 | inactive | –
63 | CCOCCOCC | inactive | –
64 | CCOC(C)=O | inactive | –
65 | NS(=O)(=O)O | inactive | –
66 | CCCCCCCCCCCCCC[n+]1ccccc1 | inactive | –
67 | C[C@]12CC[C@@H]3c4ccc(O)cc4CC[C@H]3[C@@H]1CC[C@@H]2OC(=O)CCC1CCCC1 | inactive | –
68 | CCN(CC)CC | inactive | –
69 | O=C1OC(=O)c2cc(-c3ccc4c(c3)C(=O)OC4=O)ccc21 | inactive | –
70 | CC(O)COc1ccccc1 (centres undefined) | inactive | –
71 | C=CC(C)(CCC=C(C)C)OC(C)=O (centres undefined) | inactive | –
72 | O=C(NO)c1ccccc1 | inactive | –
73 | Oc1c(Cl)cc(Cl)cc1Sc1cc(Cl)cc(Cl)c1O | inactive | 73.1 µM (active) and 36.2 µM (active) and 1.49 µM (active)
74 | O=C(c1cc(O)c(O)c(O)c1)c1ccc(O)c(O)c1O | inactive | –
75 | O=C(Nc1ccc(Cl)c(Cl)c1)c1cc(Cl)cc(Cl)c1O | – | 989 nM (active)
76 | CCCCCC(C)OC(=O)COc1ccc(Cl)c2cccnc12 (centres undefined) | inactive | –
77 | CC1=NN(c2ccccc2)C(=O)C1 | inactive | –
78 | Cc1cc(C(C)(C)C)c(O)c(C(C)(C)C)c1 | inactive | –
79 | CC(C)(C)C1CCCCC1O (centres undefined) | inactive | –
80 | COC(=O)CC(C(C)=O)C(=O)OC (centres undefined) | inactive | –
81 | CC(C)(O)C(=O)c1ccccc1 | inactive | –
82 | CCCCCCCCCCCCOC(=O)c1cc(O)c(O)c(O)c1 | – | 49.2 µM (active) and 77.1 µM (active)
83 | CCC(=O)C=Cc1ccc(OC)cc1 | inactive | –
